# Source: PubChem BioAssay (EPA / NIEHS)
# Activity calls are given as the source filed them. How the source made its calls: active means hit-call score of the fitted dose curve at least 0.9, where 1 is the maximum; inactive means score below 0.9.
# Read-out: growth arrest and DNA damage 45 (GADD45G), GADD45G (gene 10912)
# Test: LTEA_HepaRG_GADD45G: Life Technologies and Expression Analysis (LTEA) Assay for growth arrest and DNA damage 45 (GADD45G) using HepaRG (AID 2283499)
# Settings: mRNA level, 48 h; actives raise or lower the signal
# Procedure: LTEA_HepaRG is a cell based, multiplexed-readout assay that uses HepaRG, a human liver cell line, with measurements taken at 48 hours after chemical dosing on a 96-well plate.LTEA_HepaRG_GADD45G is one of 102 assay component(s) measured in the LTEA HepaRG cell culture assay. It is a marker of Cell proliferation, survival, death.Data from the assay component LTEA_HepaRG_GADD45G was analyzed into 1 endpoint. This assay endpoint, LTEA_HepaRG_GADD45G, was analyzed with bidirectional fitting relative to DMSO as the negative control and baseline of activity. Using a type of inducible reporter, measures of mRNA induction for gain or loss-of-signal activity can be used to understand regulation of transcription factor activity. To generalize the intended target to other relatable targets, this assay endpoint is annotated to the mutagenicity response intended target family, where the subfamily is Cell proliferation, survival, death.
# A total of 1060 chemcials from the ToxCast library were tested in eight-point concentration-response experiments. Cell culture and cytotoxicity assays were conducted at Thermo Fisher Scientific's Custom Services facility (Madison, WI). A single lot of human HepaRG cells (Thermo Fisher Scientific, Frederick, MD) was used for the cell culture experiments. 96-well format collagen type I coated plates of human HepaRG cells were prepared using established methods. Briefly, cryopreserved HepaRG cells were thawed, plated at a density of approximately 100,000 cells/well in HepaRG Thaw, Plate, and General Purpose media (HPRG770, Thermo Fisher Scientific), and incubated for 48 hours. 0.5% DMSO was selected as vehicle control to balance the requisite need of DMSO in HepaRG cultures to maintain differentiation (for example, baseline metabolism, proportions of hepatocytes vs. cholangiocytes), while enabling further hepatic receptor pathway activation (for example, PXR and CAR) in response to chemical exposure. 48 hours after plating, the culture medium was replaced with HepaRG Serum-Free Incudtion Media. Cells were exposed to each test chemical in duplicate and maintained in CO2 incubators for another 48 hours. Chemical plates were thawed to room temperature and 200x concentrations of treatment groups were prepared. 8-point conentration-reponse curves were made with the highest exposure at 100 uM, followed by half-log dilutions, all in 0.5% DMSO. Each test plate contained variouse controls, induction positive controls (1mM phenobarbital), cytotoxicity positive controls ([…] aflatoxin B1), vehicle controls (0.5% DMSO), and total lysis controls (0.5% DMSO). Cell morphology images were taken using an Essen IncuCyte FLR automated microscope, with six 96-well plates imaged in about 24 minutes. Images were captured and exported and JPEG files. Spent culture media was transfered to black-well plates for the LDH assay, and remaining media was sorted at -80 C for later use. Cells were treated with RLT buffer and frozen until shipped for gene expression analysis. Total RNA was isolated from the cell suspension in 75 uL of Buffer RLT (Qiagen, Germantown, MD 20874) by Quintiles/Expression Analysis (Durham, NC) using a custom isolation procedure. Total RNA from each plate well was transferred to a preamplification plate. Fluidigm's 96.96 Dynamic ArrayTM (Fluidigm, Amsterdam, the Netherlands) technology was used for gene expression analyses by quantitative reverse transcription polymerase chain reaction (qRT-PCR, performed by Quintiles/Expression Analysis, Durham, NC)89. Standard TaqManTM Assays (Applied Biosystems/ThermoFisher Scientific, Foster City, CA) were used to assess the expression of 93 genes selected based on their selectivity and sensitivity to important hepatic receptors known to be modulated by environmental chemicals; importance in human hepatocyte functionality; and hepatotoxicity. […]
Compound,outcome,AC50
C/C=C/C=C/C(=O)O,inactive,
CCCCC(CC)COP(=O)(OCC(CC)CCCC)OCC(CC)CCCC (stereo not given),inactive,
CS(=O)(=O)c1ccc([C@@H](C[C@H]2CCC(=O)C2)C(=O)Nc2cnccn2)cc1Cl,inactive,
CO[C@@H]1COCC[C@@H]1N[C@@H]1CC[C@@](C(=O)N2CCc3ncc(C(F)(F)F)cc3C2)(C(C)C)C1,inactive,
NC1CCCCC1,inactive,
CCCCCCCCCCCCCCOS(=O)(=O)O,inactive,
O=C(Oc1ccccc1)c1cccc(C(=O)Oc2ccccc2)c1,inactive,
CCOCCOCCO,inactive,
Cc1cc(Cc2ccc(N)c(C)c2)ccc1N,inactive,
CC(=O)O[C@]1(C(C)=O)CC[C@H]2[C@@H]3C=C(Cl)C4=CC(=O)[C@@H]5C[C@@H]5[C@]4(C)[C@H]3CC[C@@]21C,,50 µM (active)
NC(=Nc1ccccc1)Nc1ccccc1,inactive,
N[C@@H](Cc1c[nH]c2ccccc12)C(=O)O,inactive,
CCc1nc(N)nc(N)c1-c1ccc(Cl)cc1,,78.1 µM (active)
C#CC(O)C(CC)CCCC (stereo not given),inactive,
CC(C)(C)c1ccccc1,inactive,
CC(=O)O,inactive,
Cc1ccc(C(C)(C)C)c(O)c1,inactive,
CC(C)OC(=O)C(C)(C)Oc1ccc(C(=O)c2ccc(Cl)cc2)cc1,inactive,
CCCCCCC(CCCCCCCCCCC(=O)OCC(COC(C)=O)OC(C)=O)OC(C)=O (stereo not given),inactive,
O=[Si]=O,inactive,

Compound,outcome,AC50
CC(C)c1cccc(C(C)C)c1NC(=O)NS(=O)(=O)c1cc(C(C)(C)O)co1,inactive,
Oc1ccc(O)cc1,inactive,
Cc1c(C)c2c(c(C)c1O)CCC(C)(COc1ccc(CC3SC(=O)NC3=O)cc1)O2 (stereo not given),,19.1 µM (active)
CCCCCCCC(=O)OC,inactive,
O=C1OC(c2ccc(O)cc2)(c2ccc(O)cc2)c2ccccc21,inactive,
NC=O,inactive,
CC(N)=O,inactive,
COc1ccc(OC(F)(F)F)cc1CN[C@H]1CCCN[C@H]1c1ccccc1,inactive,
C/C=C/c1ccc(OC)cc1,inactive,
S=c1[nH]c2ccccc2s1,inactive,
CCCCC(CC)CO (stereo not given),inactive,
CCCCCCCCCCCCCCCCO,inactive,
NCCOCCOCCN,inactive,
CN(C)CCCN(C)CCCN(C)C,inactive,
Cc1cn([C@H]2C=C[C@@H](CO)O2)c(=O)[nH]c1=O,inactive,
O=C1CCCCC1,inactive,
O=C(O)c1[nH]n(-c2ccc(S(=O)(=O)O)cc2)c(=O)c1N=Nc1ccc(S(=O)(=O)O)cc1,inactive,
CCCCOC(=O)CCCCC(=O)OCCCC,inactive,
Nc1nc(Cl)nc2c1ncn2[C@H]1C[C@H](O)[C@@H](CO)O1,,5.75 µM (active)
CCCC[C@H]1CN(CC2CCOCC2)C(=O)OC12CCN(C1(C)CCN(C(=O)c3c(C)ncnc3C)CC1)CC2,inactive,
